# The full list was thinned out, with the strongest signals kept by preference.
# B1: MPA (Maclura pomifera), P18674 (protein)
# chain: GVTFDDGAYTGIREINFEYNSETAIGGLRVTYDLNGMPFVAEDHKSFITGFKPVKISLEFPSEYIVEVSGYVGKVEGYTVIRSLTFKTNKQTYGPYGVTNGTPFSLPIENGLIVGFKGSIGYWLDYFSIYLSL
# Key:
# Assay in all cases: glycan array binding signal (z-score within array); higher = stronger binding
# Conditions in all cases: glycan notation: IUPAC condensed, linker removed
# Gal6P(b1-4)GlcNAc = biological target: Gal6P(b1-4)GlcNAc
# How it was run: (§1)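 From the Consortium for Functional Glycomics database, 3228 arrays were curated, keeping only those whose protein sequence was available. Binding is given as a within-array Z-score averaged across arrays sharing a protein sequence and across linkers. Negative Z-scores can be read as non-binding.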
# [1] = biological target: GlcA3S(b1-3)Gal(b1-4)GlcNAc(b1-2)Man
# How it was run: as §1
# [2] = biological target: GlcNAc(a1-4)Gal(b1-4)GlcNAc(b1-3)Gal(b1-4)[Fuc(a1-3)]GlcNAc(b1-3)Gal(b1-4)[Fuc(a1-3)]GlcNAc
# How it was run: as §1
# [3] = biological target: GlcNAc(b1-3)Gal(b1-4)GlcNAc(b1-2)[GlcNAc(b1-3)Gal(b1-4)GlcNAc(b1-6)]Man(a1-6)[GlcNAc(b1-3)Gal(b1-4)GlcNAc(b1-2)Man(a1-3)]Man(b1-4)GlcNAc(b1-4)GlcNAc
# How it was run: as §1
# [4] = biological target: GlcNAc(b1-3)Gal(b1-4)GlcNAc(b1-3)Gal(b1-4)GlcNAc
# How it was run: as §1
# [5] = biological target: GlcNAc(b1-3)Gal(b1-4)GlcNAc(b1-3)Gal(b1-4)GlcNAc(b1-2)Man(a1-3)[GlcNAc(b1-3)Gal(b1-4)GlcNAc(b1-3)Gal(b1-4)GlcNAc(b1-2)Man(a1-6)]Man(b1-4)GlcNAc(b1-4)GlcNAc
# How it was run: as §1
# [6] = biological target: GlcNAc(b1-3)Gal(b1-4)GlcNAc(b1-3)Gal(b1-4)GlcNAc(b1-3)Gal(b1-4)GlcNAc(b1-2)Man(a1-3)[GlcNAc(b1-3)Gal(b1-4)GlcNAc(b1-3)Gal(b1-4)GlcNAc(b1-3)Gal(b1-4)GlcNAc(b1-2)Man(a1-6)]Man(b1-4)GlcNAc(b1-4)[Fuc(a1-6)]GlcNAc
# How it was run: as §1
# [7] = biological target: GlcNAc(b1-3)Gal(b1-4)GlcNAc(b1-3)Gal(b1-4)GlcNAc(b1-3)Gal(b1-4)GlcNAc(b1-2)[GlcNAc(b1-3)Gal(b1-4)GlcNAc(b1-3)Gal(b1-4)GlcNAc(b1-3)Gal(b1-4)GlcNAc(b1-6)]Man(a1-6)[GlcNAc(b1-3)Gal(b1-4)GlcNAc(b1-3)Gal(b1-4)GlcNAc(b1-3)Gal(b1-4)GlcNAc(b1-2)Man(a1-3)]Man(b1-4)GlcNAc(b1-4)[Fuc(a1-6)]GlcNAc
# How it was run: as §1
# [8] = biological target: GlcNAc(b1-3)Gal(b1-4)GlcNAc(b1-3)Gal(b1-4)GlcNAc(b1-3)Gal(b1-4)GlcNAc(b1-3)Gal(b1-4)GlcNAc(b1-2)[GlcNAc(b1-3)Gal(b1-4)GlcNAc(b1-3)Gal(b1-4)GlcNAc(b1-3)Gal(b1-4)GlcNAc(b1-3)Gal(b1-4)GlcNAc(b1-6)]Man(a1-6)[GlcNAc(b1-3)Gal(b1-4)GlcNAc(b1-3)Gal(b1-4)GlcNAc(b1-3)Gal(b1-4)GlcNAc(b1-3)Gal(b1-4)GlcNAc(b1-2)Man(a1-3)]Man(b1-4)GlcNAc(b1-4)[Fuc(a1-6)]GlcNAc
# How it was run: as §1
# [9] = biological target: GlcNAc(b1-3)Gal(b1-4)GlcNAc(b1-3)Gal(b1-4)GlcNAc(b1-3)GalNAc
# How it was run: as §1
# [10] = biological target: GlcNAc(b1-4)GlcNAc(b1-4)GlcNAc(b1-4)GlcNAc(b1-4)GlcNAc(b1-4)GlcNAc
# How it was run: as §1
# [11] = biological target: Man(a1-2)Man(a1-2)Man(a1-6)[Man(a1-3)]Man
# How it was run: as §1
# [12] = biological target: Man(a1-2)Man(a1-3)[Man(a1-2)Man(a1-6)]Man(a1-6)[Man(a1-2)Man(a1-2)Man(a1-3)]Man
# How it was run: as §1
# [13] = biological target: Neu5Ac(a2-3)Gal(b1-3)GalNAc(b1-4)[Neu5Ac(a2-3)]Gal(b1-4)Glc
# How it was run: as §1
# [14] = biological target: Neu5Ac(a2-3)Gal(b1-3)GalNAc(b1-4)[Neu5Ac(a2-8)Neu5Ac(a2-3)]Gal(b1-4)Glc
# How it was run: as §1
# [15] = biological target: Neu5Ac(a2-3)Gal(b1-3)GlcNAc(b1-2)Man
# How it was run: as §1
# [16] = biological target: Neu5Ac(a2-3)Gal(b1-3)[Neu5Ac(a2-6)]GalNAc
# How it was run: as §1
# [17] = biological target: Neu5Ac(a2-3)Gal(b1-4)GlcNAc(b1-2)[Neu5Ac(a2-3)Gal(b1-4)GlcNAc(b1-6)]Man(a1-6)[Neu5Ac(a2-3)Gal(b1-4)GlcNAc(b1-2)Man(a1-3)][GlcNAc(b1-4)]Man(b1-4)GlcNAc(b1-4)GlcNAc
# How it was run: as §1
# [18] = biological target: Neu5Ac(a2-3)Gal(b1-4)GlcNAc(b1-3)Gal(b1-4)GlcNAc(b1-3)Gal(b1-4)GlcNAc(b1-2)Man(a1-3)[Neu5Ac(a2-3)Gal(b1-4)GlcNAc(b1-3)Gal(b1-4)GlcNAc(b1-3)Gal(b1-4)GlcNAc(b1-2)Man(a1-6)]GalNAc
# How it was run: as §1
# [19] = biological target: Neu5Ac(a2-6)Gal(b1-4)GlcNAc(b1-3)Gal(b1-4)GlcNAc(b1-3)Gal(b1-4)GlcNAc(b1-2)Man(a1-3)[Neu5Ac(a2-6)Gal(b1-4)GlcNAc(b1-3)Gal(b1-4)GlcNAc(b1-3)Gal(b1-4)GlcNAc(b1-2)Man(a1-6)]GalNAc
# How it was run: as §1
# [20] = biological target: Neu5Ac(a2-6)GlcNAc(b1-4)GlcNAc
# How it was run: as §1
# [21] = biological target: Neu5Ac(a2-8)Neu5Ac(a2-3)[GalNAc(b1-4)]Gal(b1-4)Glc
# How it was run: as §1
# [22] = biological target: Neu5Ac(a2-8)Neu5Ac(a2-8)Neu5Ac(a2-3)[Gal(b1-3)GalNAc(b1-4)]Gal(b1-4)Glc
# How it was run: as §1
# Neu5Gc(a2-3)Gal(b1-4)Glc = biological target: Neu5Gc(a2-3)Gal(b1-4)Glc
# How it was run: as §1
# [23] = biological target: Neu5Gc(a2-8)Neu5Gc(a2-3)Gal(b1-4)GlcNAc(b1-3)Gal(b1-4)GlcNAc
# How it was run: as §1
binder,measurement,setting,value
B1,glycan array binding signal (z-score),Gal6P(b1-4)GlcNAc,-0.561
same,glycan array binding signal (z-score),[1],-0.571
same,glycan array binding signal (z-score),[2],-0.148
same,glycan array binding signal (z-score),[3],5.1
same,glycan array binding signal (z-score),[4],-0.233
same,glycan array binding signal (z-score),[5],3.5
same,glycan array binding signal (z-score),[6],5.73
same,glycan array binding signal (z-score),[7],4.46
same,glycan array binding signal (z-score),[8],0.56
same,glycan array binding signal (z-score),[9],-0.343
same,glycan array binding signal (z-score),[10],-0.082
same,glycan array binding signal (z-score),[11],-0.161
same,glycan array binding signal (z-score),[12],-0.215
same,glycan array binding signal (z-score),[13],-0.301
same,glycan array binding signal (z-score),[14],-0.179
same,glycan array binding signal (z-score),[15],1.21
same,glycan array binding signal (z-score),[16],0.304
same,glycan array binding signal (z-score),[17],-0.334
same,glycan array binding signal (z-score),[18],3.56
same,glycan array binding signal (z-score),[19],6.71
same,glycan array binding signal (z-score),[20],-0.39
same,glycan array binding signal (z-score),[21],-0.273
same,glycan array binding signal (z-score),[22],-0.044
same,glycan array binding signal (z-score),Neu5Gc(a2-3)Gal(b1-4)Glc,-0.156
same,glycan array binding signal (z-score),[23],-0.219

# Reference: the supplement of paper PMC8728848
